# Screens deposited in PubChem by several laboratories.
# The list is not random: actives were taken first. Their share in the collection is about 1.1%.
# HIF activator: HIF pathway transcriptional activators, primary screen, cell-based, U2OS HRE-luciferase, luminescence. U2OS HRE-luciferase reporter; normalized: DMSO 0%, desferrioxamine 100%. activation, % at 7.5 µM (by protocol). 0.32% of 300,000 active. AID 1910, 2009;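 active = mean activation of at least 10% of the iron chelator positive control signal, with at least half of replicates also reaching 10%; inconclusive = mean and replicate majority disagree about reaching 10%; inactive = mean and most replicates under 10%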
# Calb FLC: C. albicans growth inhibition with fluconazole, primary screen, CaCi-2 strain, Alamar Blue fluorescence; C. albicans CaCi-2 (fluconazole-resistant clinical isolate) + fluconazole, 48 h; growth inhibition, % (no concentration beside the values); 0.57% of 300,000 active; AID 1979, 2009;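 active = growth inhibition above about 58% in most replicates, limit read from the data, passing the limit was not always enough; inconclusive = exactly half the replicates above a set limit; inactive = most replicates below a set limit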;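 note: all wells also contain fluconazole at 8 µg/ml as a sub-toxic cotreatment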
# TNF death inh: inhibitors of TNF-alpha triggered necroptosis, primary screen, cell-based, Jurkat FADD-/-, single concentration. Jurkat FADD-/- TNF necroptosis rescue, ATP luminescence, 24 h; 0 = TNF only, 100 = no-TNF cells. activation (protection from cell death), % at 10 µM. 0.068% of 220,000 active. AID 463075, 2010;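 active = activation, meaning protection from cell death, of at least 50% relative to plate controls; inactive = activation below 50%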;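 note: necroptosis triggered by 40 ng/mL TNF-alpha added together with compound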
# zVAD death inh: inhibitors of zVAD-triggered necroptosis, primary screen, L929 cells; viability rescue, % at 10 µM; 0.38% of 220,000 active; AID 1377, 2008; L929 zVAD necroptosis rescue, ATP luminescence, 24 h; with zVAD 60 µM;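 active = activation, scaled between plate controls, above about 75%, limit read from the data; inactive = activation under that limit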
# Numbers stand for hits; – = inactive; ? = inconclusive; · = no result shown.
SMILES,HIF activator,Calb FLC,TNF death inh,zVAD death inh
CC(NC(=S)NCc1ccc(F)cc1)C12CC3CC(CC(C3)C1)C2 (centres undefined),–,–,–,–
COc1ccc(N2CC(C(=O)N[C@@H](C)C(=O)NC3CCCCC3)CC2=O)cc1 (some centres undefined),–,–,·,·
CCn1c(C)nc2cc(C(=O)N/N=C/c3ccccc3)ccc21,–,–,–,–
O=C(NNC(=O)C(O)(c1ccccc1)c1ccccc1)C1CC1,31.1,–,–,–
S=C1NC2=C(CCCC2=C2SCCS2)C(c2ccccc2)N1 (centres undefined),69,–,–,–
O=C(CCS(=O)(=O)c1ccccc1)Nc1nc2cc3c(cc2s1)OCO3,–,–,–,–
Cc1cc(C)c(-c2cc(NC(=O)COC(=O)c3ccc(C#N)cc3)n(-c3ccccc3)n2)cc1C,–,76.6,–,–
CC(=O)NC1C(=O)N(CCN2CCOCC2)c2ccc(C)cc21 (centres undefined),–,–,·,·
CCOC(=O)CC1C(=O)NCCN1C(=O)c1c(F)cccc1F (centres undefined),–,–,–,–
Cc1cccc(NC(=O)CN(C)S(=O)(=O)c2ccc(-c3ccc(=O)[nH]n3)s2)c1C,–,–,·,·
Cc1cc(C)nc(N/N=C/C2=C(O)CC(c3ccc(F)cc3)CC2=O)n1 (centres undefined),22,–,–,–
COCCN(C(=O)CSc1nnc(-c2cccc(C)c2)n1C)c1c(N)n(Cc2ccccc2)c(=O)[nH]c1=O,·,113,–,–
CCOC(=O)C(=Cc1ccc(OCc2ccc([N+](=O)[O-])cc2)c(OC)c1)C(=O)OCC,11,–,–,–
Cc1sc(NC(=O)CCC(=O)O)c(C(N)=O)c1-c1ccccc1,–,–,–,–
C/C(=N\Nc1ccc(Cl)cc1)c1c(O)cc(C)oc1=O,–,125,–,–
COc1ccc(C(C(=O)NC(C)(C)C)N(C(=O)CCC(=O)Nc2cc(C)on2)c2ccccc2F)cc1 (centres undefined),–,–,·,·
CCn1cc(Br)c(C(=O)Nc2nccs2)n1,–,–,–,–
O=C(CN(C(=O)CCC(=O)Nc1ccccn1)C1CCCC1)NCc1ccccc1,–,–,·,·
COc1cccc(/C=N/NC(=O)c2ccc(-c3ccccc3)cc2)c1O,47,–,–,–
CCCc1cc(C(=O)Nc2sc3c(c2C#N)CCC3)no1,–,84,–,–
CCOC(=O)CSc1ccc(C(=O)N2CCN(C)CC2)cc1[N+](=O)[O-],–,102.0,–,–
Cc1cccc(NC(=O)NC2CCCc3ccccc32)c1 (centres undefined),–,–,·,·
Cc1cc(Oc2ccccc2)nc(-c2ccccc2O)n1,–,104,–,–
COc1ccc(CCC(=O)Nc2nccs2)cc1OC,–,–,·,·
O=C(COC(=O)c1ccccc1Nc1ccccc1)NCc1ccccc1Cl,683.2,–,–,–
SMILES,HIF activator,Calb FLC,TNF death inh,zVAD death inh
O=C(CSCC(=O)Nc1ccccc1)N/N=C/c1c(O)ccc2ccccc12,70.7,113.3,–,–
CC1CCCN(Cc2c(C(=O)N3CCc4ccccc4C3)nc3ccc(Cl)cn23)C1 (centres undefined),–,–,·,·
Cc1ccc([N+](=O)[O-])cc1NC(=O)C(C)Sc1nnc(C)n1CC1CCCO1 (centres undefined),–,–,·,·
O=[N+]([O-])c1nn(-c2ccc(Cl)cc2)n(O)c1=NCc1cccnc1,–,88,–,–
Cc1onc(-c2c(Cl)cccc2Cl)c1C(=O)N=C(N)N1CCCC1,28.2,–,–,–
COc1cc(CCC(=O)N2CC(C)OC(C)C2)cc(OC)c1OC (centres undefined),–,–,·,·
CCOc1ccccc1NC(=O)COC(=O)CC(C)(C)CC1=NS(=O)(=O)c2ccccc2N1,–,–,·,·
CC(=O)N1CCN(c2ccc(NC(=O)c3ccc(C(C)(C)C)cc3)cc2)CC1,–,109,–,–
Cc1ccc(Nc2nc(CSc3nnc(-c4ccncc4)n3C)cs2)cc1,258,–,–,–
COc1ccc(CC(=O)N2CCN(C(=O)Cc3ccc(OC)cc3)CC2)cc1,364.6,–,–,–
OCCN1CCN(C(c2cccs2)c2ccc3cccnc3c2O)CC1 (centres undefined),·,·,–,–
Cc1nn(-c2ccccc2)c(N)c1N=Nc1ccc(Cl)cc1,–,98,–,–
CCCCn1c(SCC(=O)c2ccc(O)c(O)c2)nc2ccsc2c1=O,–,107,–,–
CC(C)OC(=O)C(=O)NNc1ccccc1,–,129.5,–,·
COc1ccc(CN2CCC(=O)N([C@H](CO)CC(C)C)CC2)cc1OC,–,–,·,·
CCC(C)n1cnc2c(c1=O)c1nc3ccccc3nc1n2Cc1ccc2c(c1)OCO2 (centres undefined),–,99.9,–,–
COc1ccc(N=Nc2ccc(O)c3ncccc23)cc1,91.6,–,–,–
CCS(=O)(=O)c1ncc(Cl)c(C(=O)Nc2ccccc2OC)n1,–,–,·,·
CCN(CC)CCn1nc2c3c(cccc3c1=O)-c1ccccc1-2,29.2,·,–,–
CCCCN1C(N)=NC[C@@H]1Cc1ccc(O)cc1,–,–,–,–
Cc1cccc(/C=N\NC(=O)c2ccc(Cl)cc2)c1O,41.6,–,–,–
Cc1nc2nc(SCc3ccccc3)[nH]n2c(=O)c1C,–,–,·,·
COc1cc(/C=C2\C(=O)NN(c3ccccc3)C2=O)cc([N+](=O)[O-])c1O,–,108.6,–,–
COc1ccc(C(C)=O)cc1CS(=O)(=O)CC(=O)O,–,–,–,–
CCC(CC)C(=O)Nc1cccc(C(=O)Nc2nccs2)c1,–,–,–,–
SMILES,HIF activator,Calb FLC,TNF death inh,zVAD death inh
Cc1ccc(S(=O)(=O)CC(=O)Nc2ncc([N+](=O)[O-])s2)cc1,–,–,·,·
COC(=O)c1ccc(/C=N/OCC(=O)NC2CCCCCCC2)cc1,–,–,–,78.0
O=C(O)c1cc(S(=O)(=O)Nc2cccc3ccccc23)c(Cl)cc1Cl,–,–,·,·
CC(C)CCNCC(=O)NC(c1ccccc1)c1ccccc1,·,114.8,–,–
O=C(CN1C(=O)COc2ccc(Cl)cc21)Nc1ccc2c(c1)OCCO2,82,–,–,–
CCOC(=O)C(O)(CC(=O)c1ccc(Cl)cc1)C(=O)OCC,–,–,–,–
Cc1ccc(C(=O)Nc2cccc(-c3cn4ccccc4n3)c2)cc1,–,93.7,–,–
Cc1cccc(N=Nc2c(C)[nH]n(C(N)=S)c2=O)c1C,–,105.4,–,–
C/C(=N\Nc1ccc(F)cc1F)c1ccc(F)cc1,–,–,–,–
CCOC(=O)CC1C(=O)NCCN1C(=O)c1c(Cl)cccc1Cl (centres undefined),–,92.4,·,·
COc1ccc(N(CC(=O)Nc2ccccc2C(N)=O)S(=O)(=O)c2ccc(C)c([N+](=O)[O-])c2)cc1,–,95.2,–,–
CC(C(=O)c1ccccc1)[n+]1cccc(Br)c1 (centres undefined),–,75.1,·,·
